Reference: ChEMBL document CHEMBL1961873, “Compounds: GSK PKIS; Assays: Nanosyn kinase panel” (2012)

How the values were obtained:
[1] = molecular target: Serine/threonine-protein kinase PAK 6 (Homo sapiens) (UniProt Q9NQU5); conditions: at 1 µM;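 also: values are mean percent inhibition of PAK6 kinase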
[2] = test system: Tyrosine-protein kinase ABL1 (Homo sapiens), P00519 [E255K]; conditions: at 0.1 µM
[3] = test system: Tyrosine-protein kinase ABL1 (Homo sapiens), P00519 [E255K]; conditions: at 1 µM
[4] = test system: Tyrosine-protein kinase ABL1 (Homo sapiens), P00519 [H396P]; conditions: at 0.1 µM
[5] = test system: Tyrosine-protein kinase ABL1 (Homo sapiens), P00519 [H396P]; conditions: at 1 µM
[6] = test system: Tyrosine-protein kinase ABL1 (Homo sapiens), P00519 [M351T]; conditions: at 0.1 µM
[7] = test system: Tyrosine-protein kinase ABL1 (Homo sapiens), P00519 [M351T]; conditions: at 1 µM
[8] = test system: Tyrosine-protein kinase ABL1 (Homo sapiens), P00519 [Q252H]; conditions: at 0.1 µM
[9] = test system: Tyrosine-protein kinase ABL1 (Homo sapiens), P00519 [Q252H]; conditions: at 1 µM
[10] = test system: Tyrosine-protein kinase ABL1 (Homo sapiens), P00519 [T315I]; conditions: at 0.1 µM
[11] = test system: Tyrosine-protein kinase ABL1 (Homo sapiens), P00519 [T315I]; conditions: at 1 µM
[12] = test system: Tyrosine-protein kinase ABL1 (Homo sapiens), P00519 [Y253F]; conditions: at 0.1 µM
[13] = test system: Tyrosine-protein kinase ABL1 (Homo sapiens), P00519 [Y253F]; conditions: at 1 µM
[14] = molecular target: Tyrosine-protein kinase ABL1 (Homo sapiens) (UniProt P00519); conditions: at 0.1 µM
[15] = molecular target: Tyrosine-protein kinase ABL1 (Homo sapiens) (UniProt P00519); conditions: at 1 µM
[16] = molecular target: ALK tyrosine kinase receptor (Homo sapiens) (UniProt Q9UM73); conditions: at 0.1 µM
[17] = molecular target: ALK tyrosine kinase receptor (Homo sapiens) (UniProt Q9UM73); conditions: at 1 µM
[18] = molecular target: Tyrosine-protein kinase ABL2 (Homo sapiens) (UniProt P42684); conditions: at 0.1 µM
[19] = molecular target: Tyrosine-protein kinase ABL2 (Homo sapiens) (UniProt P42684); conditions: at 1 µM
[20] = molecular target: Tyrosine-protein kinase receptor UFO (Homo sapiens) (UniProt P30530); conditions: at 0.1 µM;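 also: values are mean percent inhibition of AXL from the GSK PKIS screen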
Sequence of Tyrosine-protein kinase receptor UFO (Homo sapiens) (P30530 whole entry): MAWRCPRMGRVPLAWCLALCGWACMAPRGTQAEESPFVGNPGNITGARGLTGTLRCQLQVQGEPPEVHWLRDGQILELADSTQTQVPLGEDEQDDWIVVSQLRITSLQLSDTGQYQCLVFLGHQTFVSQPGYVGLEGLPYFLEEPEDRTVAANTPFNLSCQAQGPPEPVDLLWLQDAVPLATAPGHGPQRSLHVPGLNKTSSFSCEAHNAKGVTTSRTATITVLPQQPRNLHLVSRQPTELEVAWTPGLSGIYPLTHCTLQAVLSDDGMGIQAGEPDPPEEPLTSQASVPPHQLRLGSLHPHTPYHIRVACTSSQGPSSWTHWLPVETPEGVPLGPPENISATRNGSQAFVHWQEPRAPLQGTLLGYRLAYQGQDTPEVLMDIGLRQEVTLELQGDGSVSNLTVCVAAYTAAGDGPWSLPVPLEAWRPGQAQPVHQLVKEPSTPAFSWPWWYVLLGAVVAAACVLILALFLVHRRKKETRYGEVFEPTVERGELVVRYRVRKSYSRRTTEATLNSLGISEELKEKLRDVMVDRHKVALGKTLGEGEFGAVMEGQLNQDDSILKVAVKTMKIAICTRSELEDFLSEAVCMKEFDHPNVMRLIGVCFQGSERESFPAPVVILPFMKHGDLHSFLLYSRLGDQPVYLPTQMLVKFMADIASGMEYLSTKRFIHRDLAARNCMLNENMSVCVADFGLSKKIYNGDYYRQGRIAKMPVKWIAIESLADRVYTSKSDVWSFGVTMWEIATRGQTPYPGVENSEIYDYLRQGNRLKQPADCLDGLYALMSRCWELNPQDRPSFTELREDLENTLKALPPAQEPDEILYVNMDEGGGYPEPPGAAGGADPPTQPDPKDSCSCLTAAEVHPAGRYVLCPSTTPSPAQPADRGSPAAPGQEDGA

Sequence of Serine/threonine-protein kinase PAK 6 (Homo sapiens) (Q9NQU5 whole entry, looked up): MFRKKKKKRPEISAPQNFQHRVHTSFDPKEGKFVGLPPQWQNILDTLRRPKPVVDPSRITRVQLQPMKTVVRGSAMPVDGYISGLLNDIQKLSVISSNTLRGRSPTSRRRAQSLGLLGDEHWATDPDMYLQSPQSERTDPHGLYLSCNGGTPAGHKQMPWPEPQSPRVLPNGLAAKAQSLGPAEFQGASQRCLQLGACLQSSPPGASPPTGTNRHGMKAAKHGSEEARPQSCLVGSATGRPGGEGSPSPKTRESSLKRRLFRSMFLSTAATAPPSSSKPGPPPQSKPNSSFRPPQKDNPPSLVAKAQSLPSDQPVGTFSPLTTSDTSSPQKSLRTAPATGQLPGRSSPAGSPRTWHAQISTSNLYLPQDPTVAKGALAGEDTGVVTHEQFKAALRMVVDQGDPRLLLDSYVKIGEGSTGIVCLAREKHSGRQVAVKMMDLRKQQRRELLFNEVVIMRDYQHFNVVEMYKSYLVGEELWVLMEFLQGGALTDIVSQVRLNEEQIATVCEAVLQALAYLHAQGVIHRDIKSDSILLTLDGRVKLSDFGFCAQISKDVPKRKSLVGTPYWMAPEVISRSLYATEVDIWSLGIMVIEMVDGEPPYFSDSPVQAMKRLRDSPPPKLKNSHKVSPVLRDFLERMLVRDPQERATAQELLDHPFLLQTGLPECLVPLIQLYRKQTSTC
Sequence of Tyrosine-protein kinase ABL2 (Homo sapiens) (P42684 whole entry): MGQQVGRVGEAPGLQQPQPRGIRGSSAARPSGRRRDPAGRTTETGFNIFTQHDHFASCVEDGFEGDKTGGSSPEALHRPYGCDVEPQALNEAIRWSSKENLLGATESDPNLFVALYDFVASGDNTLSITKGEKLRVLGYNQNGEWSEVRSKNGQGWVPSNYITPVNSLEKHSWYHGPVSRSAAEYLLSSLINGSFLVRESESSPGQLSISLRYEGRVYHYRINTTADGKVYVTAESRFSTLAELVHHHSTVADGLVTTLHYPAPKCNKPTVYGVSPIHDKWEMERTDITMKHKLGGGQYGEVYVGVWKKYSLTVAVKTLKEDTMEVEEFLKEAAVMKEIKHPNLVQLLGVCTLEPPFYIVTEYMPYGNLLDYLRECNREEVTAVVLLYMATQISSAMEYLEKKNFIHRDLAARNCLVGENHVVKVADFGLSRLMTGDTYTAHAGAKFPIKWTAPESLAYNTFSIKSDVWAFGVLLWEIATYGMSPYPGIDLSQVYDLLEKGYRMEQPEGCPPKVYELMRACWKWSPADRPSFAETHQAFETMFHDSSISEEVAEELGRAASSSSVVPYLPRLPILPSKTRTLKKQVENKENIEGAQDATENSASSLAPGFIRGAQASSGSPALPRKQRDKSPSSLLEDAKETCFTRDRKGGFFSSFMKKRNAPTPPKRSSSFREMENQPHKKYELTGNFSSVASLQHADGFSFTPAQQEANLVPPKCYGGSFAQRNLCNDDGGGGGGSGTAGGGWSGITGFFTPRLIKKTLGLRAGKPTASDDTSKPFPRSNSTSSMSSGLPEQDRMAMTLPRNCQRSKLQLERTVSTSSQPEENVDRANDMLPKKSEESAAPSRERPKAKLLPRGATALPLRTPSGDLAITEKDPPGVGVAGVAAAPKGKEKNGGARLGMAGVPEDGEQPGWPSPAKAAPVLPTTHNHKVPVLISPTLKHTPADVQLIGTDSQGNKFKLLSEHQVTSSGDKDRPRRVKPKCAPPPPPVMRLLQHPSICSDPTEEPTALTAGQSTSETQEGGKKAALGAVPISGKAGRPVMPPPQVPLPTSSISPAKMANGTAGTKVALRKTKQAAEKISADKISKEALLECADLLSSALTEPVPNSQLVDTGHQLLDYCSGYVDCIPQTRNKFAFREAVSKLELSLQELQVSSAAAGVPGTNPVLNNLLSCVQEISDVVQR
Sequence of ALK tyrosine kinase receptor (Homo sapiens) (Q9UM73 19-1620 limits assumed): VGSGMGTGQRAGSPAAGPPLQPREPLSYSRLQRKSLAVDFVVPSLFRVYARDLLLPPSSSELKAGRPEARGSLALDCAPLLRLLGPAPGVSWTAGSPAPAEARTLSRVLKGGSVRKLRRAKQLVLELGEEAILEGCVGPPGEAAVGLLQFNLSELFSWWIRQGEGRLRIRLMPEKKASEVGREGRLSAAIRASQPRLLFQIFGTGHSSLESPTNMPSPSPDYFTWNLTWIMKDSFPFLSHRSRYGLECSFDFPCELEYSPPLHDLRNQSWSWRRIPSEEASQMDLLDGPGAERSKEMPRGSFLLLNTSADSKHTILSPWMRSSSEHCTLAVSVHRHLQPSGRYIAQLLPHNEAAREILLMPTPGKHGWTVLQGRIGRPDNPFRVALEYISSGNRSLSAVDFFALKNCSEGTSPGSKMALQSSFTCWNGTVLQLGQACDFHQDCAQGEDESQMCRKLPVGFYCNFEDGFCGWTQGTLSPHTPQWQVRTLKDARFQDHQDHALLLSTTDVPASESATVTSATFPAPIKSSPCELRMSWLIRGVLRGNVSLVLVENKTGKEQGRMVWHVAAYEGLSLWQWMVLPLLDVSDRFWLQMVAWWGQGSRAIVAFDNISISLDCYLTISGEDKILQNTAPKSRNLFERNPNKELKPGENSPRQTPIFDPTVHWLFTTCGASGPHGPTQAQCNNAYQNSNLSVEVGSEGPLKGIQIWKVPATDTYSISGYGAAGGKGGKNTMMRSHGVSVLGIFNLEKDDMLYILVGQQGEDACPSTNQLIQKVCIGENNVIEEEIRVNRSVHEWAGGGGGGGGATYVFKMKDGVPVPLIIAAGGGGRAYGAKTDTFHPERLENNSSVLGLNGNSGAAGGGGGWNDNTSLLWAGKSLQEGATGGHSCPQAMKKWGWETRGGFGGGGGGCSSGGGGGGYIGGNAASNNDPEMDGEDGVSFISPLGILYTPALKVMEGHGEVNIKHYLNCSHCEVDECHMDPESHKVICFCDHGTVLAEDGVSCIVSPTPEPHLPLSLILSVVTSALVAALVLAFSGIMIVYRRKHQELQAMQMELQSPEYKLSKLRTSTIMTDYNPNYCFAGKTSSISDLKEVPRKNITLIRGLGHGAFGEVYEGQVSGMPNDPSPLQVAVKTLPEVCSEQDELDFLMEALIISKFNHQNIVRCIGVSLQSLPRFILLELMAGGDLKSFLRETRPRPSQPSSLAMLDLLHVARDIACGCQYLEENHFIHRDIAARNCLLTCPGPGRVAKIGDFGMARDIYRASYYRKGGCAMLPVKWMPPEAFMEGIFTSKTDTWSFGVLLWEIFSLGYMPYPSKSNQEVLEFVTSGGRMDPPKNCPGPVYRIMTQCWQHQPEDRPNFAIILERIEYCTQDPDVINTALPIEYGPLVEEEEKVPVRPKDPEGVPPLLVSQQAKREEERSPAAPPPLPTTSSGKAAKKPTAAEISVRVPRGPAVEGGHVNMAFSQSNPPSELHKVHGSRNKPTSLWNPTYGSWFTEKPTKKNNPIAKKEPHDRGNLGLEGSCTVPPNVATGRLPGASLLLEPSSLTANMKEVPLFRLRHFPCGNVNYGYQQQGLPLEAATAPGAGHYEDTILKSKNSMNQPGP

SMILES | inhibition [1] | inhibition [2] | inhibition [3] | inhibition [4] | inhibition [5] | inhibition [6] | inhibition [7] | inhibition [8] | inhibition [9] | inhibition [10] | inhibition [11] | inhibition [12] | inhibition [13] | inhibition [14] | inhibition [15] | inhibition [16] | inhibition [17] | inhibition [18] | inhibition [19] | inhibition [20]
Nc1nc(-c2cccc(Cl)c2)c(-c2ccc3ncccc3n2)s1 | -0.98% | 3.98% | 11.2% | 7.52% | 19.9% | 3.37% | 20.2% | 6.97% | 16.9% | 3.18% | 7.84% | 5.66% | 15.3% | 3.63% | 15.7% | 5.48% | 7.43% | 3.3% | 7.05% | -6.08%
CC1=C(C(=O)Nc2cc(Cl)c3[nH]ncc3c2)C(c2ccc(C(F)(F)F)cc2)CC(=O)N1 (stereo not given) | -3.39% | 3.18% | 3.01% | 4.1% | 2.88% | 1.43% | 4.53% | 4.06% | 4.83% | 2.02% | 3.3% | 3.38% | 4.41% | 2.62% | 1.72% | 2.22% | 2.26% | 3.63% | 3.51% | -4.79%
CCN(CC)S(=O)(=O)c1ccc(OC)c(Nc2ncc(-c3ccccc3)o2)c1 | 4.66% | 1.69% | 28.2% | 4.61% | 32.8% | 6.41% | 38.4% | 5.31% | 38.5% | 1.63% | 8.65% | 9.09% | 41.8% | 3.01% | 28.1% | 0.5% | 4.19% | 6.09% | 36.6% | 0.5%
O=S(=O)(CCNCc1ccc(-c2ccc3ncnc(Nc4ccc(OCc5cccc(F)c5)c(Cl)c4)c3c2)o1)c1ccccc1 | 0.68% | 3.29% | 4.49% | 5.17% | 6.8% | 1.27% | 2.88% | 5.71% | 6.36% | 2.35% | 3.4% | 5.4% | 6.85% | 5.27% | 10.1% | 4.32% | 6.67% | 4.64% | 8.2% | -7.43%
Nc1nc(-c2ccc(F)cc2)c(-c2ccc3ncccc3n2)s1 | -1.32% | 6.26% | 16.1% | 6.76% | 24.2% | 2.61% | 20.2% | 6.38% | 25.9% | 5.1% | 6.49% | 9.13% | 26.9% | 9.42% | 27.8% | 3.27% | 5.68% | 6.71% | 20.1% | -5.15%
COc1ccc(-c2oc3ncnc(N)c3c2-c2ccc(NC(=O)Nc3cc(C(F)(F)F)ccc3F)cc2)cc1 | 11% | 3.15% | 22.9% | 10.3% | 58.2% | 34.6% | 76.4% | 33.6% | 76.2% | 21.9% | 64.3% | 9.77% | 54.4% | 7.54% | 52.3% | 2.32% | 8.5% | 13.6% | 68.1% | 21.3%
Cc1ccc(O)cc1Nc1ccnc2cc(-c3ccccn3)ccc12 | 4.08% | 93.5% | 96.2% | 94.7% | 97.2% | 93.6% | 97.9% | 94% | 98% | 10.1% | 50.7% | 95.5% | 98.2% | 84.3% | 89.4% | 5.32% | 34.1% | 74.3% | 95.7% | -5.44%
c1ccc(-c2nc3n(c2-c2ccc4c(c2)OCO4)CCC3)nc1 | -6.18% | 1.4% | 3.7% | 0.35% | 2.48% | 1.01% | 3.51% | 0.69% | 3.62% | 0.65% | 6.07% | 1.92% | 3.95% | 0.85% | 6.39% | 0.99% | 1.4% | 0.69% | 4.67% | -1.96%
CCn1c(-c2nonc2N)nc2ccccc21 | -4.14% | 3.43% | 2.16% | 3.5% | 0.21% | 2.29% | -3.04% | 4.29% | 0.56% | 2.3% | 1.53% | 3.97% | 4.13% | 4.4% | 6.01% | 1.5% | 8.1% | 4.04% | 3% | -0.67%
Fc1cccc(COc2ccc(Nc3ncnc4sc(-c5ccco5)cc34)cc2Cl)c1 | -3.19% | 3.34% | 3.39% | 3.3% | 5.3% | 0.31% | 1.04% | 3.83% | 2.01% | 1.83% | 2.74% | 3.33% | 3.8% | 4.81% | 8.56% | 3.35% | 4.37% | 4.36% | 7.39% | -6.97%
[O-][S+]1CCN(Cc2ccc(-c3ccc4ncnc(Nc5ccc(OCc6cccc(F)c6)c(Cl)c5)c4c3)o2)CC1 | -3.68% | 3.89% | 6.86% | 5.46% | 5.91% | 1.58% | 7.69% | 5.02% | 6.64% | 2.49% | 3.02% | 4.31% | 4.49% | 2.52% | 5.75% | 3.34% | 7.82% | 1.01% | 7.14% | -4.66%
Cc1cccc2c1NC(=O)/C2=N\Nc1ccc(S(N)(=O)=O)cc1 | 7.35% | 1.51% | 6.03% | 6.45% | 7.83% | 0.61% | 7.81% | 2.71% | 7.61% | 2.54% | 0.76% | 4.21% | 11.3% | 5.35% | 11.4% | 2.99% | 4.7% | 3.22% | 10.1% | -3.51%
COc1cc2c(cc1Nc1nc(Nc3ccsc3C(N)=O)c3cc[nH]c3n1)N(C(=O)CN(C)C)CCC2(C)C | 3.1% | 0.79% | 4.14% | 4.5% | 2.9% | 2.15% | 1.57% | 4.15% | 2.78% | 3.19% | 3.95% | 3.45% | 4.27% | 2.57% | 6.2% | 95.7% | 78.5% | 2.86% | 4.17% | 47.4%
